# This is a sample that favours compounds with a hit; in the whole collection about 3% have one here.
# TRAIL sens C8: sensitizes caspase-8 expressing cells to TRAIL; inhibition (viability loss, TRAIL sensitization), % at 10 µM; actives 1% (n = 360,000); AID 624354; NB7+C8 cells + TRAIL, ATPlite viability luminescence;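 active = compounds causing at least 50% loss of cell viability in the single-dose screen, relative to plate controls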
# SENP8 block-1: SENP8 (human) protease inhibition | AID 602440 | recombinant SENP8, Nedd8 substrate fluorescence | actives 0.64% (n = 360,000) | inhibition, % at 20 µM | Q96LD8; in the data active = inhibition mostly above about 40%, no sharp cut-off; inactive = mostly below about 27%
# Target sequence (Q96LD8 whole entry, looked up): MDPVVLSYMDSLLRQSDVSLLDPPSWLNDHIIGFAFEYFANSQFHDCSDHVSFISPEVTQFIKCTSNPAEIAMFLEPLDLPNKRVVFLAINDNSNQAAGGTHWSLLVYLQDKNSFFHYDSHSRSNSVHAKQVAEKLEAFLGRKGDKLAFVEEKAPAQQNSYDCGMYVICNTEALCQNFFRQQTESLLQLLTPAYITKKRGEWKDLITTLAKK
# SENP7 block: SENP7 protease inhibition; AID 434973; recombinant SENP7, Z-RLRGG-aminoluciferin luminescence, 40 min; actives 1.5% (n = 330,000); inhibition, % at 5 µM;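 active = inhibition above about 50% at the single test dose, limit read from the data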;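 also: plate controls were DMSO with enzyme for no effect and no enzyme buffer wells for full effect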
# Target sequence (Q9BQF6 706-1050 limits assumed): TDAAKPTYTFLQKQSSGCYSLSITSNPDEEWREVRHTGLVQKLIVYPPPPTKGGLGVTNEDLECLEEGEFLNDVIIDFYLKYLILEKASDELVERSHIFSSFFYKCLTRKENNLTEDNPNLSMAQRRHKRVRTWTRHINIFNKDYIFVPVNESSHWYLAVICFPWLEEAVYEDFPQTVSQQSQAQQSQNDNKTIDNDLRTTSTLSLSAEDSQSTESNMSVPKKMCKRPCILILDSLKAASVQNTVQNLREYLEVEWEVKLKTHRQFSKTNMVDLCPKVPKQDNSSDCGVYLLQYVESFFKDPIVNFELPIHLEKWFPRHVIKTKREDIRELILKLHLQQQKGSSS
# SENP6 inh: SENP6 protease inhibition. inhibition, % at 10 µM. Recombinant SENP6 catalytic domain, aminoluciferin luminescence. actives 1.8% (n = 330,000);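 active = inhibition above about 50% at the single tested dose, limit read from the data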;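 also: plate controls were DMSO wells with enzyme for no effect and DMSO wells lacking enzyme for full effect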
# PPC-1+TRAIL kill: compounds killing PPC-1 cancer cells with TRAIL present (potentiator screen, no TRAIL-free arm); PPC-1 cells + TRAIL, ATPLite viability luminescence; cell killing (% activity), % at 4 µM or 5 µM; actives 0.41% (n = 220,000); AID 1443;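 active = cell killing above 50% in the first pass at 4 µM, then a duplicate retest at 5 µM averaging 50% or more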;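 also: plate controls were cells with TRAIL plus DMSO for no effect and medium-only wells lacking cells for full effect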
# SENP8 block-2: inhibitors of human SENP8 protease; AID 2540; inhibition, % at 10 µM; Q96LD8; actives 1.2% (n = 330,000); purified SENP8, Z-RLRGG-aminoluciferin cleavage, luminescence; in the data active = inhibition above about 50%
# SENP8 conf: confirmation of human SENP8 protease inhibitors | shares compounds with SENP8 block-1 | purified SENP8, Nedd8-AMC/pro-Nedd8 cleavage fluorescence, 30 min | inhibition, % at 25 µM | actives 15% (n = 1,400) | AID 624319; in the data active = inhibition mostly above about 39%, no sharp cut-off; inactive = mostly below about 34%
# * = called active by the depositor; · = not tested or not shown.
SMILES,TRAIL sens C8,SENP8 block-1,SENP7 block,SENP6 inh,PPC-1+TRAIL kill,SENP8 block-2,SENP8 conf
Cc1ccc(-n2nc3c(=O)n(CCCC(=O)NCc4ccco4)nc(C)c3c2C)cc1,10,7,-5,-11,·,7,·
O=C1c2ccc3c4c(ccc(c24)C(=O)N1c1cccc(O)c1)C(=O)N(c1cccc(O)c1)C3=O,49*,46*,19,22,16,6,46
Cc1ccc(-c2nnc(-c3ccncc3)n2-c2ccc(C)cc2)cc1,-10,62*,7,6,4,5,9
O=C(c1ccco1)N1CCN(C2=NS(=O)(=O)c3ccccc32)CC1,-26,19,-4,-34,-4,-4,·
CSc1ccc(C=NNc2ccc(S(=O)(=O)Nc3ccccc3C(=O)O)cc2[N+](=O)[O-])cc1,6,35,3,-13,·,15,·
Cc1cccc(NS(=O)(=O)c2cc(C(=O)OCC(=O)Nc3cc(C)on3)ccc2C)c1,8,41*,7,8,-10,7,19
CC1(C)C[C@H](O)[C@@]23C[C@@H](OC2=O)[C@]2(C)C(=CCC4[C@@]5(C)CC[C@H](O)C(C)(C)C5CC[C@]42C)[C@@H]3C1 (some centres undefined),·,·,8,-8,·,-15,·
CC1=NN(C(N)=S)C(=O)C1N=Nc1c(C)cc(C)cc1C (centres undefined),0,26,1,16,9,-8,·
CCCN(CC(=O)Nc1ccccc1OC)C(=O)c1ccc2[nH]c3c(c2c1)CC(C)CC3 (centres undefined),14,-21,-1,-15,·,-25,·
CCOC(=O)N1CCN(C(=O)c2cc(-c3ccncc3)nc3ccccc23)CC1,28,9,1,2,·,-7,·
CC(/C=C/C(=O)c1ccc(C)cc1)=C\c1ccccc1,14,46*,3,-1,2,-17,17
COc1ccccc1N1CCN(C(=O)Cn2nc3n(C)c4ccccc4n3c(=O)c2=O)CC1,·,·,5,9,·,0,·
CC(=O)Nc1ccc(NC(=O)COC(=O)c2ccc([N+](=O)[O-])o2)cc1,-11,34*,12,15,·,12,85*
CCOc1cc(C(c2c(C)[nH][nH]c2=O)c2c(C)[nH][nH]c2=O)ccc1O,15,47*,9,-4,11,6,53*
c1ccc(N2CCN(CC3CCCCC3)CC2)cc1,4,11,-2,-6,·,0,·
C=C(C)CCC(C)N1CCC(n2nccc2NC(=O)CCCc2ccccc2)CC1 (centres undefined),6,13,5,-2,·,-1,·
Cn1c(NCCN2CCCC2)nc2cc(-c3ccccc3)sc2c1=O,7,-144,·,·,·,·,·
O=[N+]([O-])c1cc([N+](=O)[O-])c(Oc2cc(F)ccc2F)cc1NN1CCCCC1,14,55*,-3,0,·,-5,22
CC(=O)OCCCNc1cc(Sc2nc3ccccc3s2)c2nonc2c1[N+](=O)[O-],38,60*,81*,84*,-4,92*,35
O=C1Nc2ccccc2C1=O,-2,44*,4,-16,·,-4,14
COC(=O)CC1(c2ccccc2)C(=O)c2ccccc2C1=O,3,15,15,8,16,4,·
CN(C)C=Nc1nonc1N,0,45*,-7,-19,11,-7,2
O=C(O)C1CC(c2ccc(F)cc2)=NO1 (centres undefined),1,11,6,-20,-4,-6,·
COc1ccc(NCc2nnc(SCC(=O)Nc3ccccc3)n2C)cc1,0,43*,2,3,2,-7,17
CC(=O)Nc1cc(NC(C)=O)cc(C(=O)OCC(=O)Nc2ccc(S(=O)(=O)NC3=NCCCCC3)cc2)c1,1,-7,-10,-7,·,3,·
SMILES,TRAIL sens C8,SENP8 block-1,SENP7 block,SENP6 inh,PPC-1+TRAIL kill,SENP8 block-2,SENP8 conf
CN(C)c1ccc(NC(=S)NC(=O)/C=C/c2ccc(Cl)cc2)cc1,-6,41*,6,-10,14,17,26
Cc1ccc2sc(NNC(=O)c3cc(=O)c4ccccc4o3)nc2c1C,-18,66*,19,96*,11,94*,25
NC(=O)Cn1nc(-c2ccccc2)nc1-c1ccccc1,-8,12,-6,-12,·,-7,·
Cc1cccc(NC2=C(NCCO)C(=O)c3ccccc3C2=O)c1,6,17,-1,15,-5,7,·
COCCNC(=S)NN=C1CCCCC1,-9,46*,7,-5,11,7,14
O=C(NN=Cc1ccc(N2CCOCC2)s1)c1ccc([N+](=O)[O-])cc1,23,43*,-5,-2,·,-2,31
CC(Nc1cc(N2CCCC2)ccc1[N+](=O)[O-])c1ccccc1 (centres undefined),21,45*,1,7,14,-2,-2
Cc1ccc(S(=O)(=O)NCC2CCCO2)cc1[N+](=O)[O-] (centres undefined),-4,45*,-11,0,18,-14,7
O=C(CCNC(=O)c1ccccc1Cl)Nc1cccc(S(=O)(=O)N2CCOCC2)c1,-4,10,-4,-17,·,-8,·
COCCNC(=O)CN(Cc1ccccc1)C(=O)CCC(=O)Nc1nccs1,-7,8,-9,-22,·,3,·
CC(=O)c1cccc(NCC(=O)N2CCN(S(=O)(=O)c3ccccc3)CC2)c1,-9,-29,-1,-7,·,2,·
CCOc1ccccc1N=NC1C(=O)N(C(N)=S)N=C1C (centres undefined),18,33,8,15,·,11,·
COc1cc2c(cc1OC)CN(C(=O)C(CCSC)NS(=O)(=O)c1ccc(C)cc1)CC2 (centres undefined),-16,16,1,-3,·,5,·
CC(C)CC(=O)Nc1ccc(C(=O)CN2C(=O)NC3(CCOc4ccccc43)C2=O)cc1 (centres undefined),-6,2,-8,-12,·,-7,·
O=C(CNC1CCN(Cc2ccccc2)CC1)Nc1ccc(S(=O)(=O)N2CCCCC2)cc1,-10,43*,0,-20,15,-13,8
O=C(NCC(=O)N(CC1CCCO1)C(C(=O)NC1CCCC1)c1cccnc1)c1ccco1 (centres undefined),2,42*,-1,2,11,2,14
O=C(NNC(=S)Nc1ccc(F)cc1F)c1ccco1,-11,-4,18,5,·,3,·
CCOC(=O)C1=C(O)C(=O)N(c2ccccc2)C1c1cccc([N+](=O)[O-])c1 (centres undefined),9,40*,-1,-22,-2,7,27
